Here are results for 19 sequences from the OligoGym collection.
Also: reference of the scale not given here.

The target of one assay is ANKRD22. Kind of assay: pooled miR-30 sensor sort-seq; sequence = guide strand. To be noted: shRNA.
In turn, TACAAGAGCCTCATTCTGCTTT had a sensor-assay potency score (higher = more potent) of -0.0713.

In the case of TAAATTTTTTCTTCACAGCATA, the sensor-assay potency score (higher = more potent) is -1.16. Same read-out and setting: with TTGTCTTTGATACCATGAGGAA the figure was -1.48; with TTGACATTAGCATTTCTTCTTA, -0.439; with TAGCATTCGTACAAGAGCCTCA, 0.13. Same read-out and setting: with TAGCATTAACTTCGACGCCAGC the figure was -1.11; with TTATTGTGGGGTCTGCACGGGC, -0.753.

The next assay deals with ANKRD23. The description is as above. Conditions: shRNA.
On to TCTTTCTCCACTTACCAACTGC, for which the sensor-assay potency score (higher = more potent) was -0.293.

TCTTTGAACCAAGTTTTCCAAG yielded a sensor-assay potency score (higher = more potent) of -1.3. Take TTCCAATTTCAGCTTCTCCCGG: the sensor-assay potency score (higher = more potent) is -0.86. Same read-out and setting: with TTTTCCACATAGTAACAACAGC the figure was -1.09; with TAATTTGAAACGTACAGACGGT, 0.00484. On the same count and under the same terms, with TGTCTCAGTCGCTTTTTCCGTC the figure was -0.0673; with TTCTCCACTTACCAACTGCTGA, -0.872; with TTATCCAGATTAAATCTGGTAC, -0.803. Sequence TAGAGCAGCAGTAGCTTCATGG came in with a sensor-assay potency score (higher = more potent) of -0.653. The same measure, in the same setting: under TTAAGATTCACTTTCTGGCGTT stands -0.127. On the same count and under the same terms, with AAATCTTTCAAGTTTCTTCTTC the figure was 0.216; with TTCATGGCTTTGTAGCTGCCGT, -0.986.
